A selection: hits, their analogues and other compounds. The true share with any hit is near 3.2%.
Caspase-1 inhib: blocks human caspase-1 allosterically or competitively. P29466. Caspase-1 enzyme, Ac-WEHD-AFC fluorogenic rate. Potency, µM (top dose mostly 57.5 µM), for the others: at the highest dose activity change, negative = inhibition, actives largely listed as inhibitors. 0.03% of 75,000 active. AID 900;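 note: plate controls were vehicle for no effect and no substrate for full effect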
Target sequence (P29466 120-297 limits assumed): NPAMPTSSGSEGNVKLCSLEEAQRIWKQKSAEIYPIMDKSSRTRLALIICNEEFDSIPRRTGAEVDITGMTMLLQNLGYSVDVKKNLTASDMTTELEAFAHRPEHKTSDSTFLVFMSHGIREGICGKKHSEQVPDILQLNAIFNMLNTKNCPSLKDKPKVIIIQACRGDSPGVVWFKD
Target sequence (P29466 317-404 limits assumed): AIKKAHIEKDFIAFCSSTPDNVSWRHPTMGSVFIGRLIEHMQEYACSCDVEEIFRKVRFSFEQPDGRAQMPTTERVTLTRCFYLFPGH
ALOX15 inhib: blocks human 15-lipoxygenase activity | Potency, µM (doses to about 57.1 µM), for inactives: at the highest dose activity change, negative = inhibition, actives largely listed as inhibitors | P16050 | 1.4% of 74,000 active | purified 15hLO-1, xylenol orange hydroperoxide absorbance; note: % is set by controls: 0 for no effect and ±100 for the full control effect; nearly all actives have a fitted effect of over 55% in size
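Compounds were preincubated 15 min at room temperature with 40 nM purified human enzyme (25 mM Hepes pH 7.5, 0.01% Triton X-100); 50 uM arachidonic acid reacted 6 min. Fe-xylenol orange detection, 30 min, absorbance ratio 573/405 nm.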
DNA Pol III inh: DNA polymerase III holoenzyme inhibition; reconstituted DNA polymerase III holoenzyme replication, biochemical; Potency, µM (titrated, usually from 57.1 µM), inactives show top-dose activity change, negative = inhibition; 0.25% of 71,000 active; AID 603; note: % is set by controls: 0 for no effect and ±100 for the full control effect
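Reconstituted *E. coli* holoenzyme (0.35 nM Pol III, 1 nM beta, 154 nM SSB, 2 nM primase) was preincubated with compound for 15 min at RT. Synthesis on 1.4 nM ssM13Gori ran 35 min, then was stopped with PicoGreen/EDTA and read as dsDNA fluorescence.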
Tau fil binding: binds recombinant human tau filaments. recombinant tau filaments, thioflavin S fluorescence, 15 h; filaments grown with octadecylsulfate alongside compound. Potency, µM (titrated, usually from 57.1 µM), without a hit: top-dose activity change, negative = inhibition. 2% of 71,000 active;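 note: % is set by controls: 0 for no effect and ±100 for the full control effect; actives lower thioflavin S fluorescence by blocking filaments or displacing dye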
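Assay mix: 1 uM His-tagged tau, 30 uM sodium octadecylsulfate, thioflavine S dye in HEPES/NaCl/DTT buffer. Compound is added prior to the inducer. Fluorescence after 15 h at 37 C.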
Casp7 inh: allosteric or competitive inhibitors of human caspase-7; P55210; recombinant caspase-7, Ac-DEVD-AFC fluorescence rate; Potency, µM (top dose mostly 57.5 µM), for the others: at the top dose activity change, negative = inhibition, most hits filed as inhibitors; 0.02% of 75,000 active; active = well fitted inhibition curve with a large enough effect in the main read-out, with a control signal flat, not every such curve was filed as active; inconclusive = small, poorly fitted or top-dose-only effect, or a change in a side signal; note: % of control where 0% means no effect
Target sequence (P55210 24-198 limits assumed): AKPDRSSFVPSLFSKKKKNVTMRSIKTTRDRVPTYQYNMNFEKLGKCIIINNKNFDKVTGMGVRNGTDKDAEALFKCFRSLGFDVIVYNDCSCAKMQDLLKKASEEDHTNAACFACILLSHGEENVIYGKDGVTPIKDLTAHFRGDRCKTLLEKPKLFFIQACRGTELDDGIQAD
Target sequence (P55210 207-303 limits assumed): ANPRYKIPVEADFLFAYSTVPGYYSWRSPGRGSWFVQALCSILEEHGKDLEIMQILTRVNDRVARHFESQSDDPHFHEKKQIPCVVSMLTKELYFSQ
* hit, by the source's call; i = inactive; ? = inconclusive; / = not tested or not shown; ! = a repeat was not active; [ ] = remark or other dose. Unless noted, calls come from the whole dose curve; as a rule, active = well fitted curve in the direction sought with a large enough effect; inconclusive = small, poorly fitted or top-dose-only effect, or another doubt; inactive = no such curve, though single readings can be large; an effect the other way counts as inactive or inconclusive. Potency is the fitted concentration of half-maximal effect.

SMILES	Caspase-1 inhib	ALOX15 inhib	DNA Pol III inh	Tau fil binding	Casp7 inh
Cc1ccc(NC(=O)CN2CC(C)SC2=NC2CCCCC2)cc1 (stereo unspecified)	0.6%	-23.8%	-9.3%	12.6µM*	-0.3%
COC(=O)C1(CC(C)C)C=C2C(=C(C)C(=O)C2C)CN1 (stereo unspecified)	-2.1%	/	-4.4%	11.0%	-6.2%
CCN(c1cccc(C)c1)S(=O)(=O)c1ccc(O)c(C(=O)O)c1	-2.2%	?	/	/	-2.4%
COc1ccc(Cn2nnnc2C(c2cccs2)N2CCN(c3ccccc3)CC2)cc1 (stereo unspecified)	-2.5%	3.2%	-2.7%	4.4%	-3.6%
COc1ccc(N2CCN(c3nc(=S)n(-c4ccccc4)c(C)c3C(C)=O)CC2)cc1	-10.4%	15.8µM*	0.5%	5.01µM*	-29.5%
CCCn1c(=N)c(C(=O)NCC2CCCO2)cc2c(=O)n3cccc(C)c3nc21 (stereo unspecified)	/	-1.3%	-11.2%	-13.7%	?
Brc1ccc(-c2nn3c(-c4ccncc4)nnc3s2)o1	-4.2%	3.4%	-6.1%	12.5%	-2.5%
O=C(CSc1nc2scc(-c3ccco3)c2c(=O)n1-c1ccccc1)N1CCOCC1	-7.1%	1.58µM*	-8.8%	239.9%	-26.7%
COc1ccc(/C=C/N(CCc2ccc(OC)c(OC)c2)C(=O)c2ccccn2)cc1	-1.3%[11.5 µM]	5.8%[11.4 µM]	/	/	-1.4%[11.5 µM]
O=C1C2C3C=CC(C3)C2C(=O)N1c1ncn[nH]1 (stereo unspecified)	-0.8%	7.5%	12.6µM*	-11.4%	-0.1%
CC(C)=CCC/C(C)=C/CO	-1.4%[11.5 µM]	7.94µM*!	0.8%[11.4 µM]	9.5%[11.4 µM]	2.0%[11.5 µM]
Nc1nc(NCCc2ccc(O)cc2)nc2nc(-c3ccco3)nn12	-3.5%	-9.8%[25.6 µM]	-5.7%	31.6µM*	1.9%
NC(N)=N[C@H](CCC(=O)O)C(=O)O	-1.3%	6.8%	1.1%	15.8%	0.4%
Cn1c(-c2ccc3c(c2)OCO3)cnc1NCc1cccc(Cl)c1	0.5%	20µM*	-2.9%	7.3%	-2.8%
Cc1ccc2nc(CSc3nnc(-c4ccco4)o3)cc(=O)n2c1	-5.3%	-27.2%	20µM*	6.8%	-22.8%
CCS(=O)(=O)NCc1ccc2[nH]c3c(c2c1)CCCC3	/	0.398µM*	-5.9%	i	?
O=C(O)CSCc1cccc2ccccc12	-2.2%[11.5 µM]	-20.2%[11.4 µM]	-0.6%[11.4 µM]	-1.1%[11.4 µM]	-1.0%[11.5 µM]
O=C(O)C1Cc2c([nH]c3ccccc23)C(c2ccc3c(c2)OCO3)N1 (stereo unspecified)	-15.7%	12.6µM*	0.4%	112.0%	0.5%[0.00368 µM]
CCc1ccc2oc(-c3cc(N)cc(C)c3O)nc2c1	-9.3%	-16.8%	-0.4%	12.6µM*	-15.6%
COc1ccc(Oc2ncc3nc(-c4cc(F)cc(F)c4)c(=O)n(C4CC4)c3n2)cc1	/	5.8%	-7.7%	20µM*	?
COc1cccc([C@H](O)Cn2cc(-c3cccc(CON=C(C)C)c3)nn2)c1	-0.3%[11.5 µM]	-8.9%[11.4 µM]	/	/	0.4%[11.5 µM]
Brc1ccc(-c2nn3c(-c4ccco4)nnc3s2)o1	-5.9%	20µM*	25.1µM*	-8.1%	-9.0%
CCN(CCCNC(=O)CC1Oc2ccc(C)cc2NC1=O)Cc1ccccc1 (stereo unspecified)	0.4%	10µM*	0.1%	-21.0%	-2.1%
CC1CCCCN1Cc1nc2c(c(=O)n(C)c(=O)n2C)n1Cc1c(F)cccc1Cl (stereo unspecified)	/	25.1µM*	i	i	?
COc1ccc(NC2c3ccccc3C(=O)N2Cc2ccco2)cc1OC (stereo unspecified)	-0.3%	-14.0%	-5.3%	-17.8%	-2.5%
SMILES	Caspase-1 inhib	ALOX15 inhib	DNA Pol III inh	Tau fil binding	Casp7 inh
Cc1cccc(NC(=O)CC2SC(=NC3CCCCC3)NC2=O)c1 (stereo unspecified)	-1.2%	-3.1%	-0.3%	6.2%	-2.1%
O=C(CSc1n[nH]c(-c2ccco2)n1)Nc1sc2c(c1C(=O)Nc1ccccc1)CCCC2	-4.0%	-17.4%	3.5%	i	-4.1%
CCC(=O)Nc1cc(OC)c(NC(=O)c2ccccc2)cc1OC	-2.4%	-2.2%	-4.6%	12.6µM*	-0.2%
CCC/C=C(\CCC)C(NS(=O)(=O)CC12CCC(CC1=O)C2(C)C)c1ccc(C(=O)OC)cc1 (stereo unspecified)	2.0%	/	-8.1%	-18.4%	-1.1%
Cc1ccc2c(c1)N(C(=O)CSc1nncn1C)C(C)(C)c1ssc(=S)c1-2	-2.6%	?	-5.6%	15.8µM*	0.7%
CCOC(=O)c1c(NC(=O)CSc2n[nH]c(N)n2)sc(CC)c1C	3.0%	-10.2%	-6.6%	18.5%	0.1%
NCCC[C@@H](CC(=O)N[C@@H]1CCNC[C@H]1C(=O)N[C@H](CC(=O)N[C@@H](CCC(=O)O)CC(=O)O)Cc1ccccc1)NC(=O)C[C@H](Cc1c[nH]c2ccccc12)NC(=O)[C@@H]1CCCC[C@H]1N	/	/	-4.5%	-7.7%	/
c1ccc(-c2nc(N3CCCCCC3)c3ccccc3n2)nc1	-4.1%	25.4%	-14.4%	12.6µM*	-1.2%
CC(C)COC[C@H](CN(Cc1ccccc1)c1ccccc1)N1CCCC1	2.1%[25.7 µM]	-0.5%[25.6 µM]	-3.8%[25.6 µM]	-22.4%[25.6 µM]	-2.7%[25.7 µM]
O=C(O)CCc1ccc(-c2ccc(Br)cc2)n1Cc1ccco1	-8.6%	15.8µM*	-17.5%	?	-16.2%
Cc1ccc(Nc2ncc3c(n2)CC(c2ccco2)CC3=O)c(C)c1 (stereo unspecified)	-2.5%	20µM*	-3.5%	?	-15.1%
COC(=O)c1ccc(C(NC(=O)OCc2ccccc2)/C(C)=C/[C@@H](C)C(=O)NCCO)cc1 (stereo partly specified)	-3.6%	6.1%	-1.1%	-18.8%	-3.0%
Clc1ccc2c(N3CCCC3)ccnc2c1	?	20µM*	-3.2%	20µM*	-16.1%
COCCN1C(=O)c2ccccc2C(C(=O)NCCCN2CCCC2=O)C1c1c[nH]c2ccccc12 (stereo unspecified)	-0.9%	25.1µM*	-3.0%	-8.3%	-0.5%
CCN1CCN(c2cc(C)c3cc(NC(=O)Cc4ccc(OC)c(OC)c4)ccc3n2)CC1	-4.8%	?	-6.7%	-28.4%	-7.4%
CCCCCOC(=O)c1cc(=O)[nH]c2ccccc12	0.1%	-11.0%	-7.5%	10µM*	-1.4%
O=C(CSc1nnc(-c2cccs2)n1CC1CCCO1)c1cc2ccccc2o1 (stereo unspecified)	-6.0%	-13.9%	0.1%	15.8µM*	-3.8%
O=C(Nc1ccc2c(c1)nc1n2CCN(C2CCCCC2)C1)c1ccco1	?	-28.8%	-8.0%	25.1µM*	?
CCCCCCN(CCCCCC)C(=O)Cc1c(-c2ccc(Cl)cc2)[nH]c2ccc(Cl)cc12	-3.7%	2.8%[25.6 µM]	0.3%	-25.4%	2.9%
C=C1CC[C@@H](O)C/C1=C/C=C1\CCC[C@]2(C)[C@@H]1CC[C@H]2[C@@H](C)/C=C\[C@@H](C)C(C)C	/	/	5.1%	10.9%	/
NCCNC(=S)S	-1.6%[11.5 µM]	?	-2.7%[11.4 µM]	-6.1%[11.4 µM]	-1.1%[11.5 µM]
O=C(Nc1ccc(-n2nncc2-c2ccco2)cc1)c1cc2ccccc2oc1=O	-1.8%	-9.9%	12.6µM*	-21.1%	-20.4%

Bioassay records (PubChem BioAssay)
